Results: PubChem BioAssay (NCI)
About 83,000 compounds went through this panel and 20% of them were active in at least one assay; those are over-represented in the sample as a whole.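 Assay: single dose, 48 h. Readout: percent growth (0 = no net growth; negative = cell death). Active: <10.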 A number with no mark means an inactive call. The source made the active and inactive calls.

Experiments:
Assay in all cases: NCI-60 one-dose screen, 48 h (100 = growth as untreated, 0 = no growth, -100 = all killed)
NCI-H226 lung = conditions: 10 µM unless noted
NCI-H322M lung = conditions: 10 µM unless noted
HOP-62 NSCLC = conditions: 10 µM unless noted
NCI-H460 lung = conditions: 10 µM unless noted
NCI-H522 lung = conditions: 10 µM unless noted
A549/ATCC NSCLC = conditions: 10 µM unless noted
786-0 renal = conditions: 10 µM unless noted
COLO 205 colon = conditions: 10 µM unless noted
DU-145 prostate = conditions: 10 µM unless noted
K-562 leukemia = conditions: 10 µM unless noted
MALME-3M melanoma = conditions: 10 µM unless noted
MDA-MB-231 breast = conditions: 10 µM unless noted
RXF 393 renal = conditions: 10 µM unless noted
SF-268 CNS = conditions: 10 µM unless noted
SF-295 CNS = conditions: 10 µM unless noted
SF-539 CNS = conditions: 10 µM unless noted
UACC-257 melanoma = conditions: 10 µM unless noted
M14 melanoma = conditions: 10 µM unless noted
HOP-92 NSCLC = conditions: 10 µM

Structure (SMILES)	growth (NCI-H226 lung)	growth (NCI-H322M lung)	growth (HOP-62 NSCLC)	growth (NCI-H460 lung)	growth (NCI-H522 lung)	growth (A549/ATCC NSCLC)	growth (786-0 renal)	growth (COLO 205 colon)	growth (DU-145 prostate)	growth (K-562 leukemia)	growth (MALME-3M melanoma)	growth (MDA-MB-231 breast)	growth (RXF 393 renal)	growth (SF-268 CNS)	growth (SF-295 CNS)	growth (SF-539 CNS)	growth (UACC-257 melanoma)	growth (M14 melanoma)	growth (HOP-92 NSCLC)
O=C(Nc1nc2ccc([N+](=O)[O-])cc2s1)Nc1ccccc1Cl	30.7%	52.2%	28.2%	20.1%	0.0093% (active)	30.2%	48.5%	39.8%	40.2%	20.6%	12.1%	47.5%	49.2%	41.7%	48.5%	54.7%	23.2%	45.1%	
COc1ccc(/C=N/NC2=NC3C(S2)N(C)C(=O)N3C)cc1 (centres undefined)		47.5%	29.1%	9.74% (active)	-9.16% (active)	48.6%	43.9%	7.48% (active)	25.2%	9.56% (active)	39%	44.9%	-19.3% (active)	47.6%	10.6%	2.22% (active)	79.8%	32.5%	30.7%
CCNC(=O)N1CCc2cc(OC)c(OCCc3ccc(OC)cc3)cc2C1c1ccc(Cl)cc1C (centres undefined)	32.4%	46.6%	27.7%	1.35% (active)	-16.2% (active)	9.93% (active)	9.78% (active)	13.9%	16.2%	12.3%	60.4%	12.4%	-4.98% (active)	27.1%	13.3%	5.79% (active)	44.7%	17.5%	
O=c1[nH]c2ccccc2cc1CSc1ccccc1Nc1nccc(-c2ccc(Cl)cc2)n1	94.1%	94.1%	95.6%	97.5%	97.4%	95.4%	101%	125%	102%	94.7%	86.1%	84.5%	93.5%	94.6%	95.5%	82.7%	104%	108%	
CC1=CC(=O)C2=C(C)CC(OC(=O)CCc3ccccc3)[C@@H]3[C@H](OC(=O)[C@@H]3C)[C@@H]12 (some centres undefined)	97.9%		102%	103%	77.4%	89%	92.6%	95.2%	101%	84.2%	113%	96.8%	122%	98.8%	90.7%	94.1%	91.6%		
NC/C(=C/F)COc1ccc2nc(NCc3cccnc3)oc2c1	94.3%	111%	77%	98.8%		95.3%	92.5%	111%	95%	109%	108%	96%	66.9%	93.2%	99.9%	91.9%	95.9%	103%	116%
CCO/C=N/C1=C(C#N)C(c2ccc(Cl)cc2)c2sc3c(C)cccc3c2O1 (centres undefined)	51.1%	43.6%	41.4%	4.89% (active)	8.93% (active)	26.9%	29.1%	4.67% (active)	19.2%	7.31% (active)		24.4%	-27.6% (active)	51.1%	-19.3% (active)	-11.5% (active)	76.2%	1.8% (active)	
CC[C@]12C=CCN3CC[C@@]4(c5cc(NC(=O)COc6cc(O)c7c(=O)cc(-c8ccccc8)oc7c6)c(OC)cc5N(C)[C@H]4[C@@](O)(C(=O)OC)[C@@H]1OC(C)=O)[C@@H]32	-70.4% (active)	-51.8% (active)	-73.6% (active)	-57.7% (active)	-49.7% (active)	-68.5% (active)	-59.9% (active)	-81% (active)	-33.6% (active)	-1.41% (active)		-58.3% (active)	-92.1% (active)	-60.6% (active)	-85.3% (active)	-77.1% (active)	-76.1% (active)	-75.4% (active)	
O=C(CN1CCN(c2cc(=O)[nH]c3ccc(F)cc23)CC1)Nc1ccc(Cl)cc1	16.5%	80.2%	43.9%	41.1%	13.1%	71.8%	36.3%	112%	78.1%	78.8%		62.2%	-3.61% (active)	38.3%	67.2%	56.9%	65%	85%	
Cn1cc(-c2nc(N)nnc2-c2c[nH]c3ccc(Br)cc23)c2cc(Br)ccc21	79.9%	68.4%	59.6%	17.3%	11.6%		51.1%	36.3%	64.8%	12.2%	43%	62.5%	39.8%	61.3%	11.7%	43.8%	82.9%	20.7%	
CCNC(=O)Oc1ccc(/C(=C(/C)c2ccccc2)c2ccc(OCCN3CCCCCC3)cc2)cc1	55%		6.15% (active)	-67.3% (active)	63.8%	36.1%	-91.7% (active)	-75.7% (active)	38.7%	2.41% (active)	-70.8% (active)	6.37% (active)	-7.37% (active)	31.8%	-1.08% (active)	-74.5% (active)	-48.9% (active)	-80.3% (active)	-12.8% (active)
Cc1cc(S(=O)(=O)N(C)C)cc(NCC(=O)NC(=O)NCC(C)C)c1C	90.7%	100%	78.6%	109%		88%	91.1%	109%	85.1%	97.1%	106%	85.6%	64.8%	81.5%	100%	97.1%	103%	100%	84.5%
CC(=O)c1ccc(Nc2nc(SCC(C)C)nc(-c3ccc(F)cc3)c2C#N)cc1	114%	116%	116%	109%	103%	109%	105%		113%	106%	114%	106%	118%	114%	118%	105%	106%	115%	
CC(=O)Nc1cccc(Nc2nc(N[C@H](C)c3ccccc3)c3ccccc3n2)c1	82.6%	90.3%	72.6%	41.2%		40.7%	54.9%	44.1%	65%	5.94% (active)	71.3%	57.8%	-5.79% (active)	62.9%	42.3%	73.9%	58.6%	58.7%	22%
COc1ccccc1NCc1cccn1Cc1ccc(F)cc1	90.4%		92%	103%	79.5%	101%	92.8%	110%	90%	111%	101%	89.4%		92.5%	104%	98.6%	102%		81.5%
O=c1c2ccccc2nc(COc2ccccc2)n1NS(=O)(=O)c1ccc(Cl)cc1	83%	82.9%	75%	96.1%	69.4%	86%	107%		100%	47.3%	82.1%	67.4%	97%	88.6%	97.2%	86.9%	91.2%	74.2%	
Cc1ccc(CSc2nc(-c3ccc(Cl)cc3)c(C#N)c(N3CCNCC3)n2)cc1	90.2%	89%	80.3%	88.6%	95%	81.2%	66.8%	109%	82.6%	3.43% (active)	96.3%	77.2%	67.8%	79.6%	95.4%	80.9%	99.4%	98.1%	
COc1cccc(N2CCN(c3ncnc4c3[nH]c3ccc(F)cc34)C[C@H]2C)c1		89.6%	56.6%	66.3%	33.1%	61%	71.4%	61.4%	81.5%	26.6%	48.2%	64.3%	88%	84.5%	31.8%	69.6%	15.4%	41.7%	53.3%
